The results in this text go back to ChEMBL document CHEMBL4513216, “Probing the Open Global Health Chemical Diversity Library for Multistage-Active Starting Points for Next-Generation Antimalarials” (ACS Infect Dis, 2020).

The whole screen tested about 68,000 compounds, of which about 2,700 (4%) showed an effect of 50% or more. The full list was thinned out, with strong results kept by preference.

This assay deals with Plasmodium berghei. The assay is described as follows: Screen against P. berghei liver stage (PbLuc), transformed with Luciferase, at 2uM. The assay is classed as functional, HepG2. The following applies: tested at 2 uM.
`Cc1ccccc1C(CC(=O)NCc1nnc(N)s1)c1ccccc1` (configuration not stated): the INHIBITION was 9.13%. In the case of `Cc1nccn1C1CCCN(C(=O)c2cc3ccccc3[nH]2)C1` (configuration not stated) it was -43.41%. As for `CC(=O)N1CC2(CCN(C(=O)c3cccc4[nH]ccc34)CC2)C1`, the INHIBITION is 3%. Under `CCN(C)C[C@@H]1CN(C(=O)c2cc(-c3ccc(F)cc3)n[nH]2)C[C@@H]1CO` stands 54.49%; under `Cc1nnc(NC(=O)NCc2ccc(F)cc2)s1`, -12.41%.

On to `Fc1ccc(-c2nc(CN3CCOC(Cn4cccn4)C3)co2)cc1` (configuration not stated), for which the INHIBITION was -17.31%.

In the case of `O=C(NCCCc1nc(=O)[nH][nH]1)c1ccc(Cl)cn1`, the INHIBITION is 43.28%. For the compound `O=C(c1ccoc1)N1CCc2ncnc(NCc3ccccn3)c2CC1`, the INHIBITION is 1.01%. Under `Cc1nc(C(=O)N2CCCC(n3cncn3)C2)cs1` (configuration not stated) stands -81.94%; under `CCc1nc(N)nc(N2CCCC3(CCOCC3)C2)c1C`, 39.57%.

For `COc1ccc(NS(=O)(=O)C=c2[nH]c(=O)n3cccc3c2=O)cc1Cl`, the INHIBITION was 1.52%.

For the compound `Cn1cc(-c2nnn3c2COC(CNCc2ccncc2)C3)cn1` (configuration not stated), the INHIBITION is -42.69%. In the case of `O=C1Nc2ccccc2CNC12CCN(CC1CCNC1)CC2` (configuration not stated) it was 21.69%. In the case of `CCc1nc(C2CCCN(C(=O)NC(C)C)C2)no1` (configuration not stated) it was 9.82%.

Turning to `CN(C)C(=O)CN1C[C@H]2CC[C@@H](C1)N(Cc1ccccc1OCCO)C2`, the INHIBITION is 5.28%. With `CCSC(C)c1nc(-c2ccc(C)nn2)no1` (configuration not stated), the INHIBITION was 66.4%. In the case of `CCn1cnnc1C1CCN(C(=O)c2cc(OC)ccc2OC)CC1` it was -33.61%. Take `O=C(NC1CCC1)[C@@H]1C[C@@H]2CCN(CCc3ccccc3)C[C@H]2O1`: the INHIBITION is reported as -39.67%. Under `CN(Cc1ccc(F)cc1)C(=O)NCc1nnc2n1CCCCC2` stands -43.41%; under `O=C(NCC(=O)N1CCCCC1)c1sccc1C1CC1`, 54.62%; under `CCS(=O)(=O)N1C[C@@H]2CN(Cc3cccs3)CCO[C@@H]2C1`, -20.67%.

Take `c1ccc(OC2CCCC2)c(CNC2CCc3ncnn3C2)c1` (configuration not stated): the INHIBITION came to -12.48%. In the case of `Cc1nc([C@H]2C[C@@H]3CCN(Cc4cnn(C)c4)C[C@H]3O2)sc1C` it was -19.14%; in that of `CNC(=O)c1cc2c(nc1N(C)C)CCN(c1ncc(C)cn1)CC2`, -37.2%. Under `CC(=O)N1CC2(CCN(C(=O)c3ccoc3)C2)C1` stands 67.62%. As to `O=C(c1ccncc1)N1CCC2(CC1)C(=O)Nc1ccccc12`, the INHIBITION turned out to be 49.25%. With `Cc1ccc(C2CCCCCN2CCNS(C)(=O)=O)o1` (configuration not stated), the INHIBITION is recorded as 48.21%. Under `CCc1ccc(C(COC)NC(=O)c2ccc(C(N)=O)cc2)o1` (configuration not stated) stands 15.56%. In the case of `Cc1cc(-c2cnc(C)nc2CN(C)C(=O)c2cc(C3CC3)on2)on1` it was 51.57%.

With `CCC(CC)NC(=O)c1ncn2c1CN(CC)S(=O)(=O)c1ccccc1-2`, the INHIBITION is given as 14.52%. Under `CC(C)N1CCO[C@H]2CN(C(=O)c3ccoc3)C[C@H]21` stands -17.23%. For `O=C(C1CCCc2[nH]ncc21)N1CCCCCC1` (configuration not stated), the INHIBITION is on record as -0.54%. Under `NC(=O)C1CCN(C(=O)NCc2ccccc2Cn2cncn2)CC1` stands 64.07%; under `Cn1ncc2c1C(COCC1CC1)CN(C(=O)Cc1ccsc1)C2` (configuration not stated), 22.16%; under `CC(C)N(CCNC(=O)c1ccc(S(=O)(=O)NC2CC2)cc1)C(C)C`, 58.12%.

In the case of `CSc1cccc(CN(C)C(=O)Nc2nc(C)n(C)n2)c1`, the INHIBITION is listed as 4.12%. Under `O=C(Nc1ccc2c(c1)OC1(CCCCC1)O2)c1ccc(=O)[nH]n1` stands -5.9%; under `Cc1ccc(-n2cc(C(=O)N3CCCC(n4cccn4)C3)nn2)cc1` (configuration not stated), 18.59%.

On to `CN(C)c1ccnc(N2CCC(NCCOc3ccccc3)CC2)n1`, for which the INHIBITION came out at -55.42%.

Take `CSC(C)(C)CNC(=O)NCc1cccc(-n2ccnc2)c1`: the INHIBITION is -27.12%.

`Cc1ccc(NC(=O)N2CC(C(=O)NC(C)C)C3(CCOCC3)C2)cc1` (configuration not stated): the INHIBITION was 33.65%. In the case of `CCOC1CCC2(CCN(C(=O)c3c[nH]cn3)CC2)c2ccccc21` (configuration not stated) it was 28.46%; in that of `CC(C)C(=O)N1CCCC(Cc2ncccn2)C1` (configuration not stated), -24.73%. In the case of `CC(Cn1cccn1)NC(=O)Nc1nccs1` (configuration not stated) it was 43.93%; in that of `Cc1nc(CNC(=O)N(C)Cc2cnn(C)c2)cs1`, 29.19%; in that of `Cc1cc(C(=O)N2C[C@H](c3ccccc3)[C@@H](N)C2)c2ccc(F)cc2n1`, 2.31%. For the compound `O=C1CCC(c2ccccc2)(c2ccccc2)CN1CCO`, the INHIBITION stood at 22%.

For `CCCS(=O)(=O)N1C[C@H]2CC[C@@H](C1)N(Cc1cscn1)C2=O`, the INHIBITION is given as 36.28%. `CSCc1nc(CCNC(=O)C(N)c2c(C)n[nH]c2C)cs1` (configuration not stated): the INHIBITION came to -4.29%. In the case of `Cc1ccc(-c2noc(CN3CCC(N4CCNC4=O)CC3)n2)cc1` it was 9.17%; in that of `COCCNc1c(C#N)c2c(c3nncn13)CN(C)CC2`, 18.59%. Under `Cc1ccc(NCc2ncc(C(C)(C)C)o2)c(Cl)c1` stands -32.82%. Under `Cc1c(C(=O)NC(C)C)nnn1-c1cccc(C(F)(F)F)c1` stands -8.75%; under `O=C(CSC1CCCC1)N1CCN(c2ccc(-n3cncn3)nn2)CC1`, 15.96%; under `COCCN1C(=O)[C@@H]2CC[C@H]1CN(c1ncccn1)C2`, 57.34%.

Take `COCc1cn(C2CCN(C(=O)Cc3ccsc3)CC2)nn1`: the INHIBITION worked out at 53.98%. For the compound `CC(C)c1nccn1C(C)C(=O)NC1CCOCC1` (configuration not stated), the INHIBITION was found to be 1.1%. Regarding `CN1CCCCC1c1ncc2c(n1)CCN(Cc1ccc(Cl)c(F)c1)C2` (configuration not stated), the INHIBITION is on record as 56.99%. In the case of `O=C(c1cc(Cl)c[nH]1)N1CCN(CCc2ccccn2)CC1` it was -5.61%; in that of `Cc1n[nH]c(CN2CCN(c3ncnc4scc(C)c34)CC2)c1Cl`, 74.18%. Under `Cc1sc(-n2cnnn2)c(C(=O)NC(C)C)c1C` stands -21.53%; under `Cn1cccc1C(=O)N[C@H]1CN(Cc2ccoc2)[C@@H]2CCCO[C@H]12`, 56.76%. In the case of `CN1C(=O)C2(CCN(CC3CC3)CC2)c2ccccc21` it was 1.42%; in that of `Cc1ccc(OCCNC(=O)C(C)n2cncn2)cc1` (configuration not stated), 42.11%; in that of `O=C(c1cccc(O)c1)N1CCN(Cc2nnc(C3CCC3)o2)CC1`, 1.41%. For the compound `O=C1CCC2(CCCN(CCc3ccccc3)C2)N1Cc1cccnc1` (configuration not stated), the INHIBITION was 42.18%.

For the compound `CCc1[nH]ncc1C(=O)N1CCN(c2nccc(OC)n2)CC1`, the INHIBITION turned out to be -85.11%.

As for `c1ccc(-c2nc(CN3CCCC3Cn3cncn3)no2)cc1` (configuration not stated), the INHIBITION is -5.3%. `Cc1ccccc1OC1CCN(CC(=O)Nc2ccn(C)n2)CC1`: the INHIBITION is recorded as 9.02%. Take `CNS(=O)(=O)CCN1CC(c2ccccc2)(c2ccccc2)CCC1=O`: the INHIBITION is on record as 40.51%. Under `CN(Cc1cn2c(n1)CN(Cc1ccsc1)CC2)Cc1ccco1` stands -9.48%; under `Cc1nnc(N2CC[C@@H](OCC3CC3)[C@@H](Cc3ccccc3)C2)s1`, 1.74%. For `O=C(NCC1CC1)C1CCC2(CCN(C(=O)c3cccnc3)CC2)O1` (configuration not stated), the INHIBITION is 22.71%. In the case of `Cc1nccn1C1CCCN(C(=O)c2ccc(N(C)C)nn2)C1` (configuration not stated) it was 19.35%. Regarding `CCCS(=O)(=O)N1CCC2(CCC(=O)N(CCc3ccccc3)C2)CC1`, the INHIBITION amounted to 15.56%.

For the compound `Cn1ccc(CN2CCC(NC(=O)NC3CCCCC3)CC2)cc1=O`, the INHIBITION stood at 54.85%. Under `O=C(Nc1ccccc1C(=O)NCCN1CCOCC1)c1ccco1` stands -4.93%. In the case of `CC(Cn1cccn1)NC(=O)NCCN1CCCCCC1=O` (configuration not stated) it was 50.03%.

As to `Nc1ncc(-c2csc(NC(=O)C[C@H]3COCCN3)n2)cn1`, the INHIBITION worked out at 62.99%. On to `CCCS(=O)(=O)N1CCC2(CCC(=O)N(Cc3ccccc3)C2)CC1`, for which the INHIBITION was found to be 57.91%. Under `O=C(NC(c1ccc(Cl)cc1)c1cccnc1)C1CC1` (configuration not stated) stands -58.01%; under `CC(=O)NCCNC(=O)Nc1ccc(C)cc1OCc1ccccc1`, 3.22%; under `CC(C)N(Cc1ccccn1)C(=O)CCOc1cccc(F)c1`, 5.43%.

In the case of `CCCc1nc(CNC2(c3nccs3)CCCC2)cs1`, the INHIBITION stood at 58.68%.

`CCc1nc(CN2CCCN(C(=O)c3cccn3C)CC2)cs1`: the INHIBITION is -18.39%. Under `Cc1ncoc1C(=O)N1C[C@H]2CCC[C@@]2(COCc2cccnc2)C1` stands 30.77%; under `c1ccc(C(OCCNC2CCc3ncnn3C2)c2ccccc2)cc1` (configuration not stated), 64.71%; under `Cc1nn2cnnc2c(C)c1CCC(=O)Nc1nc2c(s1)CCC2`, -4.37%. Under `Cn1cccc1C(=O)N1CCC2(CC1)CC(N1CCOCC1)C2` stands 35.89%; under `COc1c(CNC2CCCc3ccccc32)c(C(C)C)nn1C` (configuration not stated), 69.22%. In the case of `O=C(NCCc1nnc2n1CCC2)NCC1(c2ccccc2)CC1` it was -1.32%. As to `COc1c(C2CCCN2C(=O)c2sc(C)nc2C)c(C)nn1C` (configuration not stated), the INHIBITION is -37.68%.

For the compound `CC(C)(C)NS(=O)(=O)c1ccc(NC(=O)C2CC2)cc1`, the INHIBITION is recorded as 17.2%. In the case of `COc1ccc(Cc2nnc3n2N=C(C(C)(C)C)CS3)cc1` it was -13.89%; in that of `CCOc1ccc(SCCNS(=O)(=O)CC)cc1`, 20.15%; in that of `CSc1ccc(C(C)NC(=O)c2cc(C)on2)cc1` (configuration not stated), -121.09%. In the case of `CC(=O)NC1CCN(c2ncnc3c2c(C)nn3C)C1` (configuration not stated) it was 32.56%; in that of `c1ccc(-c2nc(CN3CCOC(Cn4cccn4)C3)co2)cc1` (configuration not stated), 62.13%. In the case of `COC(=O)N1CCCC(C(=O)NCc2cc3cccc(OC)c3o2)C1` (configuration not stated) it was 33.01%. Regarding `Fc1cccc(N2CCc3ncnc(N4CCOCC4)c3CC2)c1`, the INHIBITION is given as -7.49%. Under `CC(C)NC(=O)N1CCC2(CCC(=O)N2CCN(C)C)CC1` stands 16.12%; under `Cc1c(CNCCCOc2cccnc2)c2ccccc2n1CC(N)=O`, 43.87%. In the case of `CCc1nnc(C(C)N2CCN(CCC(C)(C)C)CC2)o1` (configuration not stated) it was 38.97%. Under `Cc1cc(C(N)=O)nc(C2(C)CCCN2Cc2cnn(C)c2)n1` (configuration not stated) stands 74.08%; under `CC(C)C(=O)N1Cc2ccccc2CC2(CCCCN2C)C1` (configuration not stated), 6.2%.

`CCOc1ccccc1C(CC(=O)Nc1ccccc1)NC(C)=O` (configuration not stated): the INHIBITION was 23.45%.

As for `COc1ccc(-c2cc(C3CCOC3)c(C#N)c(N)n2)cn1` (configuration not stated), the INHIBITION was determined as 7.64%.
